Assay results published in PubChem BioAssay (NCATS).
Values joined by “and” are separate entries in the source; they are usually repeats but may differ in a detail not shown here. Equal entries are not always repeated. Inconclusive results are not listed. A call without a number means that no potency is given here. Active and inactive are the calls of the source. The call rests on the fitted dose curve; in most records, active means well fitted curve in the direction sought with a large enough effect; inconclusive means small, poorly fitted or top-dose-only effect, or another doubt; inactive means no such curve, though single readings can be large; an effect the other way counts as inactive or inconclusive.

Assay: qHTS of pediatric cancer cell lines to identify multiple opportunities for drug repurposing: Primary screen for control Hh wild type fibroblast cells (AID 1347106); further: nearly all actives have a fitted effect of over 55% in size
Details: Hh wild-type fibroblast viability, CellTiter-Glo luminescence, 48 h; series mostly up to 46 µM
Summary of the method: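 Viability after 48 h compound treatment at 37C, 500-1,000 cells/well, read as ATP luminescence with CellTiter-Glo. Primary screens used 11-point (MIPE, 0.78 nM-46 µM) or 8-point (NPC, 0.59 nM-46 µM) final concentrations; follow-up screens used 11-point dilutions.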
Potency means the concentration at half of the fitted maximal effect.

| SMILES | Potency |
| --- | --- |
| CCCCC1C(=O)N(c2ccccc2)N(c2ccccc2)C1=O | inactive |
| COC1CCC(N(C(=O)C2CCC(C)CC2)c2cc(C3=CCCCC3)sc2C(=O)O)CC1 (stereo not drawn) | inactive |
| CCc1ccc(C=C2SC(=S)NC2=O)cc1 | inactive |
| Cc1nnc(C(C)C)n1C1C[C@H]2CC[C@@H](C1)N2CC[C@H](NC(=O)C1CCC(F)(F)CC1)c1ccccc1 (stereo partly drawn) | inactive |
| Cc1nc(N)sc1-c1ccnc(Nc2ccc(N3CCOCC3)cc2)n1 | 16.6 µM (active) |
| c1cc(-c2sc(-c3ccncc3)c(-c3ccncc3)c2-c2ccncc2)ccn1 | inactive |
| C[C@]12CCC3c4ccc(O)cc4CCC3C1CCC2=O (stereo partly drawn) | inactive |
| CCOC1OC(=O)C[C@H]1NC(=O)[C@@H]1CCCN1C(=O)[C@@H](NC(=O)c1ccc(N)c(Cl)c1)C(C)(C)C (stereo partly drawn) | inactive |
| CC(C)(C)c1cc(C(=O)O)c(NC(=O)Nc2ccc3[nH]ncc3c2)s1 | inactive |
| Clc1ccc(-c2nc3sccn3c2C=NOCc2ccc(Cl)c(Cl)c2)cc1 | inactive |
| Oc1ccc(C2CCN(c3ccnc4ccccc34)CC2)cc1O | inactive |
| CC1(C)CCC(CN2CCN(c3ccc(C(=O)NS(=O)(=O)c4ccc(NCC5CCOCC5)c([N+](=O)[O-])c4)c(Oc4cnc5[nH]ccc5c4)c3)CC2)=C(c2ccc(Cl)cc2)C1 | inactive |
| NC1=N[C@@]2(c3cc(NC(=O)c4ccc(F)cn4)ccc3F)COC[C@@H]2CS1 | inactive |
| CCc1ccc(OCc2ccccc2C(=O)Nc2ccc3nc(C)cc(N)c3c2)cc1 | 9.35 µM (active) |
| COc1ccc2c3c1OC1C[C@@H](O)C=C[C@@]31CCN(C)C2 (stereo partly drawn) | inactive |
| CC#CCn1c(N2CCC[C@@H](N)C2)nc2c1c(=O)n(Cc1nc(C)c3ccccc3n1)c(=O)n2C | inactive |
| CC(C)(C(=O)NCC(F)(F)C(F)(F)F)C(=O)N[C@@H]1C(=O)Nc2ccccc2-c2ccccc21 | inactive |
| CCCCCCCCCCCC1=C(O)C(=O)C=C(O)C1=O | inactive |
| CNC(=O)c1ccccc1Sc1ccc2c(C=Cc3ccccn3)n[nH]c2c1 | inactive |
| O=C1c2ccccc2-[n+]2ccc3c([nH]c4ccccc43)c21 | 9.35 µM (active) |

Assay: qHTS of pediatric cancer cell lines to identify multiple opportunities for drug repurposing: Primary screen for Rh30 cells (AID 1347107); further: nearly all actives have a fitted effect of over 75% in size
Details: Rh30 rhabdomyosarcoma viability, CellTiter-Glo luminescence, 48 h; series mostly up to 46 µM
Summary of the method: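 Cells (500-1,000/well) in growth media were settled 5 h at 37 degrees C, then given compounds for 48 h. Viability was read as CellTiter-Glo luminescence. Primary runs used MIPE at 11 points (0.78 nM-46 µM) and NPC at 8 points (0.59 nM-46 µM); follow-ups used 11 points.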

| SMILES | Potency |
| --- | --- |
| CCCCC1C(=O)N(c2ccccc2)N(c2ccccc2)C1=O | inactive |
| COC1CCC(N(C(=O)C2CCC(C)CC2)c2cc(C3=CCCCC3)sc2C(=O)O)CC1 (stereo not drawn) | inactive |
| CCc1ccc(C=C2SC(=S)NC2=O)cc1 | inactive |
| NS(=O)(=O)c1cccc2c1C(=O)c1cccc(O)c1C2=O | 2.35 µM (active) |
| Cc1nnc(C(C)C)n1C1C[C@H]2CC[C@@H](C1)N2CC[C@H](NC(=O)C1CCC(F)(F)CC1)c1ccccc1 (stereo partly drawn) | inactive |
| CC(C)NCC(O)COc1cccc2[nH]ccc12 (stereo not drawn) | inactive |
| O=C1NC(=O)C(c2ccccc2)(c2ccccc2)N1 | inactive |
| CON=C(C(=O)N[C@@H]1C(=O)N2C(C(=O)OCOC(=O)C(C)(C)C)=C(C=Cc3scnc3C)CS[C@H]12)c1csc(N)n1 | inactive |
| c1cc(-c2sc(-c3ccncc3)c(-c3ccncc3)c2-c2ccncc2)ccn1 | inactive |
| CN1C[C@H]2c3ccccc3Oc3ccc(Cl)cc3[C@@H]2C1 | inactive |
| Clc1ccc(C(c2ccc(Cl)cc2)n2cc[n+](CC(OCc3ccc(Cl)cc3Cl)c3ccc(Cl)cc3Cl)c2)cc1 (stereo not drawn) | 18.7 µM (active) |
| OC[C@@H](O)[C@H](O)[C@H](O)[C@@H](O)CO | inactive |
| C=C1C(=O)[C@@]23C(CC[C@@H]1[C@H]2O)[C@@]12CO[C@]3(O)[C@@H](O)[C@@H]1C(C)(C)CC[C@@H]2O (stereo partly drawn) | 7.43 µM (active) |
| CC(C)n1nc(-c2ccc3oc(N)nc3c2)c2c(N)ncnc21 | 11.8 µM (active) |
| C[C@]12CCC3c4ccc(O)cc4CCC3C1CCC2=O (stereo partly drawn) | inactive |
| CCOC1OC(=O)C[C@H]1NC(=O)[C@@H]1CCCN1C(=O)[C@@H](NC(=O)c1ccc(N)c(Cl)c1)C(C)(C)C (stereo partly drawn) | inactive |
| CC(C)C(C)C=CC(C)C1CCC2C3=CC=C4CC(O)CCC4(C)C3CCC21C (stereo not drawn) | inactive |
| Clc1ccc(-c2nc3sccn3c2C=NOCc2ccc(Cl)c(Cl)c2)cc1 | inactive |
| C=C1C(=O)OC(CCCCCCCC)C1C(=O)O (stereo not drawn) | inactive |
| O=C(NCCN1CCOCC1)c1ccc(Cl)cc1 | inactive |
| NC1CCC(Nc2nc(Nc3ccc(C(=O)N4CCCCC4)cc3)c3ncn(-c4cccc(F)c4)c3n2)CC1 (stereo not drawn) | inactive |
| NC1=N[C@@]2(c3cc(NC(=O)c4ccc(F)cn4)ccc3F)COC[C@@H]2CS1 | inactive |
| CCc1ccc(OCc2ccccc2C(=O)Nc2ccc3nc(C)cc(N)c3c2)cc1 | 11.8 µM (active) |
| O=c1[nH]cnc2c1ncn2[C@H]1CC[C@@H](CO)O1 | inactive |
| CCCCCCCCCCCC1=C(O)C(=O)C=C(O)C1=O | inactive |
| O=C1c2ccccc2-[n+]2ccc3c([nH]c4ccccc43)c21 | 4.18 µM (active) |

Assay: qHTS of pediatric cancer cell lines to identify multiple opportunities for drug repurposing: Primary screen for Rh41 cells (AID 1347108); further: nearly all actives have a fitted effect of over 70% in size
Details: Rh41 rhabdomyosarcoma viability, CellTiter-Glo luminescence, 48 h; series mostly up to 46 µM
Summary of the method: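 Quantitative HTS format: each compound titrated (MIPE 11 points from 0.78 nM, NPC 8 points from 0.59 nM) onto cells plated 5 hours earlier. After 48 h at 37 degrees C, CellTiter-Glo luminescence was recorded.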

| SMILES | Potency |
| --- | --- |
| CCCCC1C(=O)N(c2ccccc2)N(c2ccccc2)C1=O | inactive |
| COC1CCC(N(C(=O)C2CCC(C)CC2)c2cc(C3=CCCCC3)sc2C(=O)O)CC1 (stereo not drawn) | inactive |
| NS(=O)(=O)c1cccc2c1C(=O)c1cccc(O)c1C2=O | 0.935 µM (active) |
| Cc1nnc(C(C)C)n1C1C[C@H]2CC[C@@H](C1)N2CC[C@H](NC(=O)C1CCC(F)(F)CC1)c1ccccc1 (stereo partly drawn) | inactive |
| Cc1nc(N)sc1-c1ccnc(Nc2ccc(N3CCOCC3)cc2)n1 | 18.7 µM (active) |
| O=C(CCCCCCC(=O)Nc1ccccc1)NO | 3.35 µM (active) and 5.9 µM (active) |
| CC(C)NCC(O)COc1cccc2[nH]ccc12 (stereo not drawn) | inactive |
| O=C1NC(=O)C(c2ccccc2)(c2ccccc2)N1 | inactive |
| CON=C(C(=O)N[C@@H]1C(=O)N2C(C(=O)OCOC(=O)C(C)(C)C)=C(C=Cc3scnc3C)CS[C@H]12)c1csc(N)n1 | inactive |
| c1cc(-c2sc(-c3ccncc3)c(-c3ccncc3)c2-c2ccncc2)ccn1 | inactive |
| CN1C[C@H]2c3ccccc3Oc3ccc(Cl)cc3[C@@H]2C1 | inactive |
| Clc1ccc(C(c2ccc(Cl)cc2)n2cc[n+](CC(OCc3ccc(Cl)cc3Cl)c3ccc(Cl)cc3Cl)c2)cc1 (stereo not drawn) | 18.7 µM (active) |
| OC[C@@H](O)[C@H](O)[C@H](O)[C@@H](O)CO | inactive |
| C=C1C(=O)[C@@]23C(CC[C@@H]1[C@H]2O)[C@@]12CO[C@]3(O)[C@@H](O)[C@@H]1C(C)(C)CC[C@@H]2O (stereo partly drawn) | 4.69 µM (active) |
| CC(C)n1nc(-c2ccc3oc(N)nc3c2)c2c(N)ncnc21 | 0.0235 µM (active) |
| CC(C)C(C)C=CC(C)C1CCC2C3=CC=C4CC(O)CCC4(C)C3CCC21C (stereo not drawn) | inactive |
| C=C1C(=O)OC(CCCCCCCC)C1C(=O)O (stereo not drawn) | inactive |
| O=C(NCCN1CCOCC1)c1ccc(Cl)cc1 | inactive |
| CC1(C)CCC(CN2CCN(c3ccc(C(=O)NS(=O)(=O)c4ccc(NCC5CCOCC5)c([N+](=O)[O-])c4)c(Oc4cnc5[nH]ccc5c4)c3)CC2)=C(c2ccc(Cl)cc2)C1 | 18.7 µM (active) |
| NC1CCC(Nc2nc(Nc3ccc(C(=O)N4CCCCC4)cc3)c3ncn(-c4cccc(F)c4)c3n2)CC1 (stereo not drawn) | inactive |
| NC1=N[C@@]2(c3cc(NC(=O)c4ccc(F)cn4)ccc3F)COC[C@@H]2CS1 | 18.7 µM (active) |
| CCc1ccc(OCc2ccccc2C(=O)Nc2ccc3nc(C)cc(N)c3c2)cc1 | 9.35 µM (active) |
| COc1ccc2c3c1OC1C[C@@H](O)C=C[C@@]31CCN(C)C2 (stereo partly drawn) | inactive |
| O=c1[nH]cnc2c1ncn2[C@H]1CC[C@@H](CO)O1 | inactive |
| CCCCCCCCCCCC1=C(O)C(=O)C=C(O)C1=O | 4.69 µM (active) |
| OC[C@H]1O[C@@H](n2cnc3c2NC=NC[C@@H]3O)C[C@H]1O | inactive |
| O=C1c2ccccc2-[n+]2ccc3c([nH]c4ccccc43)c21 | 2.96 µM (active) |
